Bioassay records deposited in PubChem by National Center for Advancing Translational Sciences (NCATS).
Shown are actives, neighbours in structure and some others; about 19% of the full set was active somewhere.
IL-1B inflam inh – blocks inflammasome-driven IL-1 beta release. THP-1 LPS/ATP IL-1B secretion, AlphaLISA, 16 h; hits give low values. activity change, % at 57.5 µM. actives 4.7% (n = 360,000). AID 743279; in the data active = activity change below about -50%; inconclusive = mostly about -30% to -49%
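THP-1 cells pretreated 1 hr with compounds (up to 57.5 uM final), then stimulated with LPS (250 ng/mL final) plus ATP (1.25 mM final); secreted IL-1B measured by AlphaLISA after 16 hr, decreased signal indicating inhibition.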
DT40 TDP1 no CPT – qHTS for Inhibitors of human tyrosyl-DNA phosphodiesterase 1 (TDP1): qHTS in cells in absence of CPT; actives 15% (n = 420,000); Potency, µM (titrated, usually from 46.2 µM), inactives show at the top dose activity change, negative = growth inhibition, actives largely listed as inhibitors; AID 686978, 2013; DT40 Tdp1-/- hTDP1 cells, no CPT, ATP luminescence, 48 h; note: potency is the fitted concentration of half-maximal effect; nearly all actives have a fitted effect of over 55% in size
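Readout: luminescence from CellTiter-Glo after 30 min in the dark at RT. Cells: DT40 Tdp1-/- with stable hTDP1, 400/well. Exposure: compounds alone, ≥48 hr, 37 °C.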
uPA generation – inhibitors of cell surface uPA generation | cell surface uPA generation assay, qHTS | actives 0.31% (n = 330,000) | Potency, µM (top dose mostly 38.3 µM), for inactives: top-dose activity change, negative = inhibition, most hits filed as inhibitors; active = well fitted inhibition curve with a large enough effect; inconclusive = small, poorly fitted or top-dose-only effect; inactive = no such curve, though single readings can be large or run the other way; tested in mouse RAW 264.7 cells; note: potency is the fitted concentration of half-maximal effect; nearly all actives have a fitted effect of over 55% in size
HT1080 IDH1KD tx – HT-1080 IDH1 knockdown cell toxicity (counter line). HT-1080 IDH1 knockdown viability, ATP luminescence, 48 h. Potency, µM (doses to about 46.1 µM), without a hit: top-dose activity, negative = toxicity, actives largely listed as cytotoxic. actives 2% (n = 360,000);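 note: potency is the fitted concentration of half-maximal effect; 0% = DMSO wells and -100% = cell-free medium wells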
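Cytotoxicity counter-line: IDH1KD HT-1080, 48 h, CellTiter-Glo. Curves classed by r2, magnitude and activity.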
HT1080-NT tox – kills 2HG-producing HT-1080-NT fibrosarcoma cells. actives 1.6% (n = 360,000). AID 686970. HT-1080-NT fibrosarcoma viability, CellTiter-Glo ATP luminescence, 48 h. Potency, µM (series often up to 46.1 µM), for inactives: at the highest dose activity, negative = less viability, actives largely listed as cytotoxic;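 note: NT is the 2HG producing partner of a matched IDH1 knockdown line; potency is the fitted concentration of half-maximal effect; 0% = DMSO-treated cells and -100% = media-only wells without cells; nearly all actives have a fitted effect of over 55% in size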
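HT-1080-NT; 750 cells/well; 5% FBS RPMI; 48 h compound, 37 degrees C; CellTiter-Glo luminescence; curve fitting and curve-class assignment.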
TDP1 cell CPT – growth inhibition of DT40 Tdp1-/-;hTDP1 cells with camptothecin (screen for TDP1 inhibitors); chicken DT40 Tdp1-/-;hTDP1 cells + 20 nM CPT, ATP luminescence, 48 h; Potency, µM (top dose mostly 46.2 µM), without a hit: at the highest dose activity change, negative = growth inhibition, usual class: inhibitors; actives 12% (n = 420,000); AID 686979; note: potency is the fitted concentration of half-maximal effect; nearly all actives have a fitted effect of over 55% in size
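Cell growth measured by CellTiter-Glo luminescence after a minimum 48 h, 37 C compound exposure with 20 nM CPT in Tdp1-knockout DT40 cells stably expressing hTDP1, seeded 400/well; qHTS titration format.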
Starred values were filed as active, the others as inactive; u = inconclusive; x = no result shown; ! = not confirmed by another sample. Unless noted, calls come from the whole dose curve; as a rule, active = well fitted curve in the direction sought with a large enough effect; inconclusive = small, poorly fitted or top-dose-only effect, or another doubt; inactive = no such curve, though single readings can be large; an effect the other way counts as inactive or inconclusive. Unless noted, % is set by controls: 0 for no effect and ±100 for the full control effect.

SMILES	IL-1B inflam inh	DT40 TDP1 no CPT	uPA generation	HT1080 IDH1KD tx	HT1080-NT tox	TDP1 cell CPT
COc1ccc(/C(C)=N/Nc2nncc3ccccc23)cc1	0.7	-18.2%	-18.8%	1.6%	3.5%	8.8%
O=CN(Cc1nc2ccccc2[nH]1)c1ccc(C(=O)O)cc1	3.4	-3.1%	1.5%	2.3%	1.3%	8.4%
Nc1c(C(=O)Nc2ccccc2)nnn1Cc1ccc(F)cc1Cl	x	-17.3%	x	x	x	-22.4%
Nc1ccccc1SC(CC(=O)c1ccccc1)c1ccc([N+](=O)[O-])cc1 (stereo not drawn)	u	16.4µM*	x	u	-8.8%	14.6µM*
CCOC(=O)C1=C(CS(=O)(=O)c2ccc(F)c(C)c2)NC(=O)NC1c1ccccc1OC (stereo not drawn)	x	u	x	x	x	29.1µM*
CC1c2ccsc2CCN1S(=O)(=O)c1cccs1 (stereo not drawn)	0.0	-21.4%	-18.0%	0.3%	8.0%	-5.3%
CN(C)Cc1csc(NC(=O)Nc2ccccc2C(C)(C)C)n1	0.1	-20.4%	x	11.7%	-9.0%	u
COc1ncccc1-c1cc2nc(NCCCN(C)C)n(C)c(=O)c2s1	-4.0	8.2µM*	x	-27.2%	-23.3%	8.2µM*
COc1cc(C2C3=C(COC3=O)Oc3cc4c(cc32)OCO4)ccc1O (stereo not drawn)	28.2	0.581µM*	-11.2%	u	u	0.82µM*
COc1ccc(CCNC(=O)Cn2c(=O)n(-c3cc(F)ccc3F)c(=O)c3sccc32)cc1OC	-8.0	14.6µM*	5.2%	1.9%	0.2%	u
COc1cccc(N2CCN(C(=O)c3ccc4nc(N5CCCCC5)sc4c3)CC2)c1	u	16.4µM*	20.3%	0.3%	7.7%	u
Cc1cccc(C(=O)N=c2c(C#N)cc3c(=O)n4cccc(C)c4nc3n2Cc2ccco2)c1	13.4	u	-5.1%	0.6%	-2.1%	20.6µM*
Cc1cc(C)nc(NC(=O)c2c(F)c(F)c(F)c(C(=O)Nc3cc(C)cc(C)n3)c2F)c1	-69.1*	16.4µM*	u	-20.8%	-19.3%	u
Cc1ccc(CONC(=O)c2ccc(OC(F)F)cc2)cc1	-16.8	3.0%	-6.0%	11.6%	11.7%	-18.4%
CCOC(=O)N1CCN(c2c(NCc3ccccc3Cl)c(=O)c2=O)CC1	2.8	29.1µM*	u	-29.4%	u	18.4µM*
COc1ccccc1/C=C/c1nc(C#N)c(N2CCCCCC2)o1	x	-26.7%	x	x	x	u
COCc1cn(CC(=O)c2sc(NC(=O)C(C)(C)C)nc2C)nn1	3.8	3.6%	x	7.7%	13.8%	3.3%
CCCc1cc(C(=O)N2CCCC(C(=O)c3cc(C)c(OC)c(C)c3)C2)n(C)n1 (stereo not drawn)	5.7	u	8.6%	-8.9%	-7.3%	-41.6%
CN(CC(=O)Nc1ccc(Cl)cc1)C(=O)CNC(=O)c1ccc(Br)o1	2.4	2.3%	4.7%	-1.0%	1.2%	11.0%
COc1ccccc1-n1cc(-c2ccccc2)[nH]c1=S	-3.0	u	-7.3%	10.3%	10.0%	-26.0%
CC(C)(C)NC(=O)CN1CCN(C(=O)CCl)CC1	-78.6*	20.6µM*	-5.7%	u	u	23.1µM*
COC(=O)c1c(O)c2ccccc2[nH]c1=O	-13.0	-3.9%	1.7%	4.3%	5.0%	-2.5%
CCOc1ccc(OCCSc2nc3ccccc3[nH]2)cc1	u	20.6µM*	-4.0%	-18.4%	u	16.4µM*
COc1cccc(-c2ccc(NC(=O)C3CCCN(Cc4cccc(C)n4)C3)cc2)c1 (stereo not drawn)	-11.2	23.1µM*	x	u	u	u
CCOc1ccc(CCNC(=O)CCn2cccc2)cc1OCC	-15.8	-19.7%	0.3%	11.6%	11.8%	-10.8%
SMILES	IL-1B inflam inh	DT40 TDP1 no CPT	uPA generation	HT1080 IDH1KD tx	HT1080-NT tox	TDP1 cell CPT
COc1ccc(NC(=S)NCc2ccc(F)cc2)cc1	-11.9	u	6.5%	0.0%	7.9%	-22.5%
NNCCc1ccccc1	0.9	13µM*!	3.7%	-2.2%	-0.8%	u
Cc1ccc(/C(O)=C/C(=O)C(=O)NC23CC4CC(CC(C4)C2)C3)cc1	-13.5	13µM*	8.5%	0.4%	3.5%	u
CCN(CC(=O)Nc1c(Cl)cccc1Cl)C(=O)C1CCN(c2ncnc3sc(C)c(C)c23)CC1	-7.8	u	6.8%	-0.3%	4.4%	-13.3%
CCCCN(C(=O)c1cccc(S(=O)(=O)N2CCCCC2)c1)C1CCS(=O)(=O)C1 (stereo not drawn)	3.2	1.4%	0.8%	12.1%	14.6%	6.9%
CCOC(=O)N1CCN(C(=O)CCl)CC1	-92.1*	u	-3.5%	u	u	u
Cc1ccc(C)c(OCCn2cc(C(=O)O)c3ccccc32)c1	44.0	-18.0%	-3.2%	-5.6%	-23.7%	-21.9%
Cc1cc(C)c(NC(=O)c2cn3c4c(c(N5CCN(C)CC5)c(F)cc4c2=O)OCC3C)c(C)c1 (stereo not drawn)	-7.2	u	8.8%	4.7%	2.4%	18.4µM*
CC(=O)c1cccc(OCc2cc(C(=O)N(C)Cc3cnccn3)no2)c1	-3.4	-3.7%	-1.2%	3.8%	-2.7%	-25.2%
COC(=O)c1cccc(CN2C(=O)C(C)Sc3ccc(C(C)=O)cc32)c1 (stereo not drawn)	9.4	u	x	-4.5%	9.4%	u
O=C(Nc1ccc2c(c1)OCO2)C1CC(=O)N(c2ccc(F)cc2)C1 (stereo not drawn)	-2.9	-14.6%	-0.5%	8.4%	-10.9%	6.1%
COc1ccc2[nH]c3nc(SCC(=O)Nc4cccc(NC(C)=O)c4)nnc3c2c1	-51.6*	3.2%	-5.2%	-7.3%	-9.1%	-0.6%
COc1ccc(/C=N/NC(=O)c2cccnc2)cc1CN1CCCc2ccccc21	3.7	11.6µM*	0.3%	-9.0%	-8.3%	u
